# TROY NFkB inh: inhibitors of TROY-driven NF-kB signaling, primary screen, Q293 LMP1-TROYcd cells, NF-kB luciferase, uHTS | Q293 LMP1-TROYcd NF-kB luciferase reporter, 4 h | inhibition, % at 10 µM | actives 0.98% (n = 360,000) | AID 1347056, 2019;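 active = compounds whose plate-normalised and pattern-corrected inhibition of the luciferase reporter signal at the single screening dose is 50% or more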
# HIF-2a block: HIF-2a reporter inhibitors, primary screen, luminescence, 786-0 RCC cells | 786-0 RCC cells HIF-2a reporter, luciferase luminescence, overnight | inhibition, % at 18.8 µM | actives 0.72% (n = 360,000) | AID 624352, 2012;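 active = inhibition of the luminescence signal of 40% or more relative to plate controls, in a single-dose primary screen at 18.75 µM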
# Peg3 prom inh: Peg3 promoter-driven luciferase inhibitors, primary screen, cell-based, HeLa, luciferase luminescence; HeLa PEG-Prom luciferase reporter, overnight; inhibition, % at 20 µM; actives 1.7% (n = 360,000); AID 588405, 2011;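 active = inhibition of at least 50% at 20 µM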
# KKLEB tox: cytotoxicity in KKLEB CF airway cells, primary screen, cytotoxicity control for CF NF-kB inhibitor project, cell-based, uHTS, fluorescence assay plates. actives 0.36% (n = 360,000). activity change (cytotoxicity), % at 5 µM. KKLEB CF airway cells viability, ATPlite luminescence, overnight; active compounds read low; cells stimulated with P. aeruginosa culture filtrate;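 active = corrected activity change at or below -50% at 5 µM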
# TWEAK-Fn14 inh: inhibitors of TWEAK-Fn14 signaling, primary screen, luciferase reporter cells, uHTS; TWEAK-stimulated Fn14 reporter cells, luciferase luminescence, 8 h; AID 1159606, 2016; actives 2% (n = 360,000); inhibition, % at 10 µM; in the data active = inhibition above about 50%
# CF NFkB block: inhibitors of PAF-induced NF-kB signaling, primary screen, cell-based, GFP fluorescence, uHTS; KKLEB NF-kB-GFP reporter, GFP fluorescence overnight; inhibition, % at 5 µM; actives 0.86% (n = 360,000); AID 588850, 2011;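 active = at least 50% inhibition at 5 µM, scaled per plate between neutral and stimulator controls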;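 note: PAF is a Pseudomonas aeruginosa culture filtrate used as stimulus; plate controls were PAF-stimulated DMSO wells for no effect and unstimulated DMSO wells for full effect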
# CF NFkB conf: inhibitors of PAF-induced NF-kB signaling, retest, confirmation, cell-based, GFP fluorescence, single concentration; actives 64% (n = 1,300); shares compounds with CF NFkB block; KKLEB CF airway cells, overnight; AID 602472, 2012; inhibition, % at 5 µM; in the data active = inhibition above about 40%;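 note: stimulus PAF is a Pseudomonas aeruginosa filtrate and not platelet activating factor; plate controls were DMSO wells with stimulus for no effect and unstimulated DMSO wells for full effect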
# An asterisk follows results filed as active; / = no result given. Most compounds without a hit are left out; they make up all but 4% or so of the library.
SMILES,TROY NFkB inh,HIF-2a block,Peg3 prom inh,KKLEB tox,TWEAK-Fn14 inh,CF NFkB block,CF NFkB conf
COc1ccc(OC)c(NC(=O)C2(C)CCN2C(=O)C(C)(C)c2ccccc2)c1 (stereo not given),5,4,3,2,-3,4,/
C[C@H](CO)N1C[C@H](C)[C@@H](CN(C)S(=O)(=O)c2cccs2)Oc2ccc(NC(=O)Nc3ccccc3)cc2C1=O,-2,4,29,14,11,-4,/
CC(C)C[C@]1(c2ccccc2)ON(c2ccccc2C(F)(F)F)C1=O,1,25,33,5,-11,-8,/
Cc1cccc(OCCCCn2c(CO)nc3ccccc32)c1,5,-32,-15,-19,-2,4,/
CCn1c(=O)cc(C(=O)OC)sc1=Nc1ccc(F)c(F)c1,5,11,65*,-21,46,50*,24
CCn1c(SCC(=O)NNC(=O)c2ccc(OC)cc2)nnc1C1CC1,-8,10,1,13,1,-9,/
Cc1ccc(CCC(=O)Nc2ncc(Cc3cccc(Cl)c3Cl)s2)o1,28,31,31,-32,18,52*,78*
CCCCN(Cc1ccccc1)c1ncnc2nc[nH]c12,-19,-142,-213,5,-12,31,/
CN(C(=O)CSc1nc2ccccc2c(=O)n1-c1ccccc1Cl)C1CCS(=O)(=O)C1 (stereo not given),-4,9,1,12,30,-16,/
Cc1cccc(NC(=O)Nc2ccc(C#N)cc2)n1,2,-108,62*,-2,50,75*,98*
Nc1nc2ccccc2n1/N=C/c1cccnc1,-8,-16,-20,2,5,0,/
COc1ccc(NC(=O)c2cc3c(-c4ccc(OC)c(OC)c4)nn(C)c3s2)cc1OC,-50,-2,-69,-21,58*,87*,62*
O=C1NCCc2c1[nH]c1c(Cl)ccc(Cl)c21,41,38,17,-15,39,56*,71*
O=S(=O)(NCc1ccc(F)cc1)c1ccc(Br)cc1Br,-3,-16,-6,-16,0,20,/
CCOC(=O)CSc1nc(N)c(C#N)c(-c2ccc(OCC)cc2)c1C#N,15,8,12,-2,-24,15,/
CCOC(=O)C1(C(=O)OCC)NC(=O)CC1C(C)C (stereo not given),-3,16,12,-6,10,-9,/
Oc1c(C(c2ccccc2)N2CCCCC2)ccc2ccccc12 (stereo not given),-15,11,20,-31,15,68*,27
Cc1ccc(NC(N)=S)cc1C,15,4,3,-3,-1,-9,/
O=c1c2cc(F)ccc2sn1-c1ccccc1Cl,-3,-1,24,-10,-5,51*,31
COc1ccc(NC(=O)Cn2ncn3nc(-c4ccc(OC)cc4)cc3c2=O)cc1,-33,-16,-11,-33,9,54*,55*
COc1cccc(Nc2ncnc3ccc(Br)cc23)c1,35,11,16,-14,63*,62*,87*
Cc1ccc(-c2cc(C(F)F)nc(S(C)(=O)=O)n2)cc1,18,10,98*,-33,30,51*,-66
c1csc(CNc2ncnc3ccc(-c4ccoc4)cc23)c1,55*,4,-11,-7,88*,77*,92*
O=C(OC(c1ccccc1)c1nccc2ccccc12)c1cccc([N+](=O)[O-])c1 (stereo not given),21,-148,-115,4,-12,-23,/
Cc1ccc(S(=O)(=O)N2C[C@H]3C(=O)C[C@@H](c4cccs4)N(S(=O)(=O)c4ccc(C)cc4)[C@H]3C[C@H]2c2ccccc2)cc1,11,16,3,6,-11,2,/
SMILES,TROY NFkB inh,HIF-2a block,Peg3 prom inh,KKLEB tox,TWEAK-Fn14 inh,CF NFkB block,CF NFkB conf
Cc1cc(N2O[C@H]3C=C[C@@H]2C3)no1,-7,-11,2,19,1,-1,/
COc1cccc2c(SCC(=O)N/N=C/c3ccccc3)cc(C)nc12,7,31,27,-29,21,54*,61*
CCN1CCN(Cc2ccc(NC(=O)c3ccc(C)c(NC(=O)C(=O)c4c[nH]c5ccccc45)c3)cc2C(F)(F)F)CC1,-24,11,97*,-10,-93,70*,71*
Cc1ccc(NC(=O)/C=C/c2ccco2)nc1,-35,-151,-132,-38,40,65*,73*
O=C(CN1C(=O)NC2(CCCC2)C1=O)Nc1nc(-c2ccc(F)c(F)c2)cs1,0,-14,6,-12,-3,-14,/
CCOC(=O)N(C)c1c(CC)nc2c(OCc3ccc(S(C)(=O)=O)cc3)cccn12,-7,3,3,-6,18,12,/
CC(CCc1ccccc1)NC(=O)COC(=O)C(CCC(N)=O)NC(=O)c1ccc(F)cc1 (stereo not given),-2,-6,6,20,15,1,/
CCCCCCCCCc1nc2sc3c(c2c(=O)n1NC(=O)c1ccc([N+](=O)[O-])cc1)CC(C)(C)OC3,42,-12,9,-42,56*,55*,62*
O=C(CCc1ccccc1)N=C1SC2CS(=O)(=O)CC2N1Cc1ccccc1 (stereo not given),-9,2,7,-9,-1,50*,22
CCS(=O)(=O)N1CCN(c2ccnc3cc(Cl)ccc23)CC1,-1,19,18,6,5,-2,/
Cc1ccc(C(=O)O)cc1N1C(=O)c2cccc3c([N+](=O)[O-])ccc(c23)C1=O,-20,7,2,20,13,-27,/
COc1ccc(N(CCCN2C(=O)c3cccc4cccc(c34)C2=O)C(=O)c2ccncc2)cc1,2,-76,-75,-24,-7,50*,45*

# Screening results as filed in PubChem.
